Read-out in assay [1]: Interleukin-8 (IL8), CXCL8 (gene 3576)
The assay is described as follows: BSK_3C_IL8: BioMAP Diversity Plus: 3C Assay for Interleukin-8 (IL8) Biomarker Activity (AID 2283020). As to conditions: primary human endothelial cells (HUVEC); actives raise or lower the signal. The method in brief:
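ELISA read-out of IL-8 from human umbilical vein endothelium, measured 24 h after chemical dosing. Activity is expressed relative to DMSO negative control, with both increases and decreases fitted.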

Read-out in assay [2]: Monokine induced gamma interferon (MIG), CXCL9 (gene 4283)
The assay is described as follows: BSK_3C_MIG: BioMAP Diversity Plus: 3C Assay for Monokine induced gamma interferon (MIG) Biomarker Activity (AID 2283021).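 On AC50: MIG protein level measured by immunoassay in the treated endothelial cultures.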 Conditions: primary human endothelial cells (HUVEC); actives raise or lower the signal. The method in brief:
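Read-out is ELISA detection of MIG on human umbilical vein endothelial cells, taken 24 h after dosing. Gain or loss of signal was scored relative to DMSO controls using bidirectional curve fitting.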

Assay [3] is described as follows: BSK_3C_SRB: Viability Assessment in the BioMAP Diversity Plus: 3C Assay (AID 2283023).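 Further: fitted both ways against DMSO so a hit may be signal rise or drop.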 As to conditions: primary human endothelial cells (HUVEC). The essentials:
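Absorbance at 560 nm of sulforhodamine B-stained (0.1%) total protein served as a cytotoxicity readout in human umbilical vein endothelial cells, 24 h after chemical treatment. Signal was fitted bidirectionally relative to DMSO.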

Read-out in assay [4]: Matrix Metallopeptidase 1 (MMP1), MMP1 (gene 4312)
Nature of the assay: BSK_BE3C_MMP1: BioMAP Diversity Plus: BE3C Assay for Matrix Metallopeptidase 1 (MMP1) Biomarker Activity (AID 2283024). Conditions: primary human bronchial epithelial cells; actives raise or lower the signal. The essentials:
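Human bronchial epithelial cells (BE3C system) exposed to compound for 24 h; MMP1 then quantified by ELISA. Activity was fitted in both directions relative to DMSO.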

A short description of assay [5]: BSK_3C_Vis: BioMAP Diversity Plus: 3C Assay for Morphology Visualization (AID 2283025).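 Further: fitted both ways so gain or loss versus DMSO counts.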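 On AC50: light microscopy image of cell morphology used as background control.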 As to conditions: primary human endothelial cells (HUVEC). The essentials:
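Chemicals were added to primary human umbilical vein endothelium, cells were incubated 24 h, and morphology was then visualized by light microscopy. Gain or loss of signal was fitted bidirectionally relative to DMSO.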

Read-out in assay [6]: Pselectin, SELP (gene 6403)
The assay is described as follows: BSK_4H_Pselectin: BioMAP Diversity Plus: 4H Assay for Pselectin Biomarker Activity (AID 2283026). Conditions: primary human endothelial cells (HUVEC); actives raise or lower the signal. The method in brief: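 ELISA read-out of P-selectin on human umbilical vein endothelium after 24 h of dosing. Values derive from bidirectional fitting relative to DMSO. Parallel SRB protein staining flagged overt cytotoxicity.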

Assay [7] is described as follows: BSK_4H_SRB: Viability Assessment in the BioMAP Diversity Plus: 4H Assay (AID 2283027).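 Further: cells exposed to compound for 24 h before staining.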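 On AC50: curves fitted both ways versus DMSO so AC50 may be loss or gain.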 As to conditions: primary human endothelial cells (HUVEC). The method in brief:
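Human umbilical vein endothelial cells were dosed with chemical and, after 24 h, fixed with 10% TCA, stained with 0.1% sulforhodamine B, and read at 560 nm to give total protein as a cytotoxicity measure. Bidirectional fitting relative to DMSO control.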

Assay [8] can be described thus: BSK_BE3C_SRB: Viability Assessment in the BioMAP Diversity Plus: BE3C Assay (AID 2283028).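 On AC50: fitted both ways so AC50 may mark signal gain or loss versus DMSO.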 As to conditions: primary human bronchial epithelial cells. The essentials:
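Cells (human bronchial epithelial, primary) are treated with chemicals, and after 24 h the parallel cultures are fixed in 10% TCA. These are then stained with 0.1% SRB and read at 560 nm. Gain or loss of signal is fitted relative to DMSO.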

Read-out in assay [9]: Thrombomodulin, THBD (gene 7056)
The assay is described as follows: BSK_3C_Thrombomodulin: BioMAP Diversity Plus: 3C Assay for Thrombomodulin Biomarker Activity (AID 2283029). As to conditions: primary human endothelial cells (HUVEC); actives raise or lower the signal. The essentials: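 Read-out is ELISA of thrombomodulin on human umbilical vein endothelium 24 h after chemical dosing. Gain or loss of signal is scored relative to DMSO. Overt cytotoxicity is checked in parallel cultures by sulforhodamine B staining.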

The target of assay [10] is human Vitamin D Receptor (VDR), VDR (gene 7421) (UniProt P11473). Nature of the assay: ATG_VDR_TRANS: Attagene TRANS-FACTORIAL HepG2 Assay for human Vitamin D Receptor (VDR) (AID 2283022; active means hit-call score of the fitted dose curve at least 0.9, where 1 is the maximum). The method in brief:
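Steps: transfect HepG2 with GAL4-UAS-driven reporter constructs; dose compounds 24 h; isolate RNA, reverse-transcribe, PCR-amplify with 6-FAM-labelled primer extension and HpaI digestion; quantify fragments by capillary electrophoresis relative to DMSO.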

SMILES strings stand for the structures. Values joined by “and” are separate entries in the source; they are usually repeats but may differ in a detail not shown here. Equal values may be shown once. Records with an inconclusive call do not appear. Where a structure was tested more than once in an assay, its records may differ in their call. Active and inactive are the calls of the source. How the source made its calls, unless noted: active means hit-call score of the fitted dose curve at least 0.9, where 1 is the maximum; inactive means score below 0.9.

Sequence of human Vitamin D Receptor (VDR), VDR (gene 7421) (P11473 whole entry, looked up, the tested form may be a part): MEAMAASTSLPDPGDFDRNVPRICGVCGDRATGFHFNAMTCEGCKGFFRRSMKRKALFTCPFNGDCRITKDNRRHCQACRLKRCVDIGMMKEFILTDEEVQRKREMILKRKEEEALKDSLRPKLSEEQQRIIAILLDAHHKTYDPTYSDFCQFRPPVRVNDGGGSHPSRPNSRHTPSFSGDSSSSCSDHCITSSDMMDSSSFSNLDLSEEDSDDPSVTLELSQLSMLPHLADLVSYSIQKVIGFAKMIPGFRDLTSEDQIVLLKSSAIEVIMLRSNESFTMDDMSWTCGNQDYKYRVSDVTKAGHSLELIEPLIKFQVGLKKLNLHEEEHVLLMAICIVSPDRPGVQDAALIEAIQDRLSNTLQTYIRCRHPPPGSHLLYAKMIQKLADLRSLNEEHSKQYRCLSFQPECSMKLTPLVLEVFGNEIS

For `N#CN`, the outcome in [1], in [2], in [3], in assay [4], in [5] and in assay [6] was inactive. For the same compound, the result in assay [7], in assay [8] and in assay [9] was inactive.
Turning to `Cc1[nH]c(=O)n(C(C)(C)C)c(=O)c1Cl`, the outcome in [1], in [2], in assay [3], in assay [4], in assay [5] and in assay [6] was inactive. In addition, the result in [7], in [8] and in [9] was inactive.
A word on the AC50: it is the concentration at which the activity in the assay is half-maximal. Turning to `CC(C)N(C(=O)COc1nnc(C(F)(F)F)s1)c1ccc(F)cc1`, the outcome in assay [1], in assay [2], in [3], in assay [4], in assay [5] and in assay [7] was inactive. The outcome in assay [8] and in [9] was inactive. Also, in [6], the AC50 is 11.1 µM (active).
In the case of `O=C(NC(=O)c1c(F)cccc1F)Nc1ccc(OC(F)(F)C(F)OC(F)(F)F)c(Cl)c1` (configuration not stated), the result in [1], in assay [2], in assay [3], in [4], in [5] and in assay [6] was inactive. For the same compound, the result in assay [7], in assay [8] and in assay [9] was inactive.
For the compound `CCC(C)(NC(=O)c1cc(Cl)c(C)c(Cl)c1)C(=O)CCl` (configuration not stated), the result in assay [1] and in assay [9] was inactive. Moreover, the AC50 in [2] is 14.1 µM (active); in [3], 12.2 µM (active); in assay [4] it was 27 µM (active); in assay [5], 7.99 µM (active); in assay [6] it was 12 µM (active); in assay [7], 27.3 µM (active). In addition, the AC50 in [8] is 16.5 µM (active).
As to `CCN(CC)C(=O)SCc1ccc(Cl)cc1`, the result in assay [2], in assay [10], in assay [3], in assay [4], in assay [5] and in [6] was inactive. Moreover, the outcome in assay [7], in [8] and in [9] was inactive.
On to `CNC(=O)Oc1ccccc1OC(C)C`, for which the result in [1], in assay [2], in [3], in assay [4], in assay [5] and in assay [6] was inactive. Moreover, the result in assay [7], in assay [8] and in [9] was inactive.
With `COP(=S)(OC)Oc1ccc(SC)c(C)c1`, the outcome in assay [1], in assay [2], in assay [10], in [5], in assay [6] and in assay [9] was inactive. Moreover, the AC50 was 3.97 µM (active) in [4], 5.31 µM (active) in assay [7] and 23.2 µM (active) in assay [8].
For `COP(=O)(OC)OC=C(Cl)Cl`, the outcome in assay [1], in assay [2], in [3], in assay [4], in assay [7] and in assay [8] was inactive. Besides, the outcome in assay [9] was inactive. The AC50 in [5] was 9.8 µM (active); in assay [6], 16.8 µM (active).
`COC(=O)c1ccccc1S(=O)(=O)NC(=O)N(C)c1nc(C)nc(OC)n1`: the outcome in assay [1], in assay [2], in assay [3], in assay [4], in assay [5] and in assay [7] was inactive. The result in [8] and in assay [9] was inactive. Besides, in assay [6], the AC50 was 12.9 µM (active).
Take `CCOc1nc(NC)nc(NC(=O)NS(=O)(=O)c2ccccc2C(=O)OC)n1`: the result in assay [1], in assay [2], in [3], in [4], in assay [5] and in assay [6] was inactive. The result in assay [7], in assay [8] and in assay [9] was inactive.
For `Oc1ccc(Cl)cc1Cc1ccccc1`, the AC50 was 33.6 µM (active) [middle of 7 runs] in [1]; 36.8 µM (active) [middle of 7 runs] in assay [2]; 24.4 µM (active) [middle of 7 runs] in assay [3]; 32.8 µM (active) [middle of 7 runs] in [4]; 37.9 µM (active) and 14.7 µM (active) and 20 µM (active) in assay [5]; 28.2 µM (active) [middle of 7 runs] in [6]. The values for the AC50 in assay [7], in [8] and in assay [9] were 28.1 µM (active) [middle of 7 runs], 34.7 µM (active) [middle of 5 runs] and 31.8 µM (active) [middle of 5 runs], respectively. Also, the result in assay [9] was inactive.
As for `CN1CSC(=S)N(C)C1`, the result in assay [1], in [2], in assay [4], in assay [7] and in assay [8] was inactive. Besides, the AC50 is 20 µM (active) in [3], 13.2 µM (active) in assay [5], 6.08 µM (active) in [6] and 5.21 µM (active) in assay [9].
Consider `CC(C)(C)C(O)/C(=C\c1ccc(Cl)cc1Cl)n1cncn1` (configuration not stated), for which the AC50 is 32.2 µM (active) in assay [1]; 27.8 µM (active) in assay [3]; 33.6 µM (active) in assay [4]; 37.2 µM (active) in assay [5]; 32.1 µM (active) in assay [6]; 15.8 µM (active) in assay [7]. In addition, the result in [2], in assay [10] and in assay [9] was inactive.

Values taken from PubChem BioAssay (EPA / NIEHS).
